MARV entry inh: qHTS for inhibitors of binding or entry into cells for Marburg Virus. 300,000 compounds, 1.8% hits. Potency, µM (highest dose often 37.8 µM), most hits filed as inhibitors. Marburg virus pseudotyped entry inhibition, cell reporter. AID 540276, 2011; calls by dose curve; tested in HEK293 cells
FMDV antiviral: High Throughput Screening for Foot and Mouth Disease Virus Antivirals; FMDV antiviral cell-based qHTS; AID 1159524, 2015; Potency, µM (top dose mostly 57.9 µM), most hits filed as inhibitors; 410,000 compounds, 1.2% hits; calls by dose curve; tested in HEK293T cells; further: read-out not given here; nearly all actives have a fitted effect of over 45% in size
Lassa entry inh: qHTS for Inhibitors of binding or entry into cells for Lassa Virus; Lassa virus pseudotype entry inhibition, cell reporter; Potency, µM (doses to about 37.9 µM), usual class: inhibitors; 300,000 compounds, 1.2% hits; calls by dose curve; tested in HEK293 cells; further: nearly all actives have a fitted effect of over 50% in size
VACV Venus inh: qHTS for Stage-Specific Inhibitors of Vaccinia Orthopoxvirus: Venus Reporter Primary qHTS. Potency, µM (top dose mostly 36.5 µM), usual class: inhibitors. Vaccinia virus Venus reporter expression, fluorescence. AID 720580, 2013. 330,000 compounds, 0.46% hits; calls by dose curve; tested in A549 cells; further: nearly all actives have a fitted effect of over 30% in size
VACV mCherry inh: qHTS for Stage-Specific Inhibitors of Vaccinia Orthopoxvirus: mCherry Reporter Primary qHTS; Vaccinia virus mCherry reporter infection, fluorescence; Potency, µM (highest dose often 36.5 µM), actives largely listed as inhibitors; 310,000 compounds, 0.63% hits; calls by dose curve; tested in A549 cells; further: nearly all actives have a fitted effect of over 35% in size
Each line names hits and unclear results; the compound was inactive in the other large screens; ! = a repeat was not active. In the library only some 3.2% were active in any assay of this set; here they are far more common.

CCc1ccc2oc(-c3cc(N)ccc3Cl)nc2c1	none
Cc1ccc(Sc2ncccc2[N+](=O)[O-])cc1	Lassa entry inh inconclusive, VACV mCherry inh inconclusive
COc1ccc(NC(=O)Cc2ccc(Cl)c(Cl)c2)cn1	none (no result: MARV entry inh, Lassa entry inh)
c1ccc(CNc2c(-c3cccc(SC4CCCCC4)c3)nc3ccccn23)cc1	FMDV antiviral 22µM, VACV Venus inh inconclusive (no result: MARV entry inh, Lassa entry inh)
Nc1nc(Nc2ccccc2)sc1C(=O)c1ccccc1	Lassa entry inh inconclusive, VACV Venus inh 28µM, VACV mCherry inh inconclusive
c1ccc(Nc2nc(NCc3ccco3)c3ccccc3n2)cc1	MARV entry inh inconclusive, FMDV antiviral 14µM, Lassa entry inh 13µM, VACV Venus inh inconclusive
Nc1ccccc1C(=O)C[C@H](N)C(=O)O	none (no result: MARV entry inh, Lassa entry inh)
O=C(CSc1nc(-c2cccc(F)c2)[nH]c1-c1ccccc1)Nc1ccc2c(c1)OCCO2	MARV entry inh inconclusive, FMDV antiviral inconclusive, Lassa entry inh 10µM, VACV Venus inh inconclusive, VACV mCherry inh inconclusive
CN(C)CCC=C1c2ccccc2COc2ccccc21	none (no result: MARV entry inh, Lassa entry inh, VACV Venus inh, VACV mCherry inh)
CC(=O)c1ccc(C(=O)Nc2nnc(-c3ccc(Cl)cc3)o2)cc1	none (no result: MARV entry inh, Lassa entry inh)
CCc1ccc(NC(=O)C(C)Sc2nnc(CN3CCCC3)o2)cc1 (configuration not stated)	none (no result: MARV entry inh, Lassa entry inh, VACV Venus inh, VACV mCherry inh)
Nc1ccc(S(=O)(=O)NC2(C(F)(F)F)NC(=O)N(Cc3ccccc3)C2=O)cc1 (configuration not stated)	none (no result: Lassa entry inh)
CC(C)(C)OC(=O)NCCCCCNC(=O)c1[nH]cnc1C(=O)Nc1ccc(Cl)cc1	FMDV antiviral 32µM, VACV Venus inh inconclusive, VACV mCherry inh 11µM (no result: MARV entry inh, Lassa entry inh)
O=[N+]([O-])c1cc(O)c2ncccc2c1	MARV entry inh inconclusive, Lassa entry inh inconclusive, VACV Venus inh 1µM, VACV mCherry inh 1µM
Nc1nonc1-n1nnc(C(=O)N/N=C/c2cc(Br)cs2)c1-c1ccccc1	MARV entry inh 5.62µM
COc1ccc(NC(=O)c2cc3c(-c4ccc(OC)c(OC)c4)nn(C)c3s2)cc1OC	MARV entry inh 13µM, Lassa entry inh 13µM (no result: VACV Venus inh, VACV mCherry inh)
CCc1ccc(NC(=O)C(=O)NCCc2sc(-c3ccc(OC)c(OC)c3)nc2C)cc1	none (no result: MARV entry inh)
NC(Cc1ccc(Cl)cc1)c1csc(Nc2ncccn2)n1 (configuration not stated)	VACV Venus inh 7.9µM, VACV mCherry inh 10µM (no result: MARV entry inh, Lassa entry inh)
COc1ccc(CC(N)c2csc(Nc3ncccn3)n2)cc1 (configuration not stated)	VACV Venus inh inconclusive, VACV mCherry inh 13µM (no result: MARV entry inh, Lassa entry inh)
O=C(CCC(=O)Nc1ccc(Br)cc1)N/N=C/c1ccccc1O	MARV entry inh inconclusive, Lassa entry inh inconclusive, VACV Venus inh inconclusive, VACV mCherry inh 5.62µM
CN1CCC2(CC1)c1ccccc1-c1ccccc12	MARV entry inh inconclusive, Lassa entry inh inconclusive, VACV mCherry inh inconclusive
COc1ccc(/C=N/Nc2cc(C)nc(-n3nc(C)cc3C)n2)c(OC)c1	MARV entry inh inconclusive, FMDV antiviral 28µM, Lassa entry inh 21µM, VACV Venus inh inconclusive, VACV mCherry inh 6.3µM
O=C(O)CSC1=NS(=O)(=O)c2ccccc21	none (no result: MARV entry inh, FMDV antiviral, Lassa entry inh)
Cc1ccccc1C(=O)Nc1cccc(-c2nnc(SCC(=O)NCc3ccco3)n2C)c1	none (no result: MARV entry inh, FMDV antiviral, Lassa entry inh)
NC(Cc1ccc(C(F)(F)F)cc1)c1csc(Nc2cc(Oc3ccccc3)ncn2)n1 (configuration not stated)	none (no result: MARV entry inh, Lassa entry inh)
CCCC(=O)NC(c1ccccc1OC)c1ccc2cccnc2c1O (configuration not stated)	MARV entry inh inconclusive, Lassa entry inh inconclusive, VACV Venus inh inconclusive, VACV mCherry inh 10µM
CCOC(=O)C1CCN(C(=O)c2cc(S(=O)(=O)N3CCc4ccccc43)ccc2OC)CC1	Lassa entry inh inconclusive
Cc1ccc(S(=O)(=O)Nc2cccc3cccnc23)c([N+](=O)[O-])c1	MARV entry inh inconclusive, FMDV antiviral inconclusive, Lassa entry inh 10µM, VACV Venus inh inconclusive, VACV mCherry inh inconclusive
OC(COCC(F)(F)C(F)(F)C(F)(F)C(F)F)Cn1c2ccc(Cl)cc2c2cc(Cl)ccc21 (configuration not stated)	MARV entry inh inconclusive, FMDV antiviral inconclusive, Lassa entry inh inconclusive, VACV Venus inh 11µM, VACV mCherry inh inconclusive
Cc1ccc(/C(=N\O)c2oc3c(C)c4oc(=O)cc(C)c4cc3c2C)cc1	MARV entry inh 2.9µM, FMDV antiviral inconclusive, Lassa entry inh 0.37µM, VACV Venus inh inconclusive, VACV mCherry inh inconclusive
O=C(CNc1cc(S(=O)(=O)N2CCCC2)ccc1OCC(F)(F)F)Nc1ccc(SC(F)F)cc1	MARV entry inh 8.2µM, Lassa entry inh 18.4µM, VACV Venus inh inconclusive, VACV mCherry inh inconclusive
O=C(c1ccccc1)c1c2c(cc3sc4ccccc4[n+]13)-c1cccc3cccc-2c13	MARV entry inh inconclusive, FMDV antiviral 39.8µM, Lassa entry inh 14.6µM
C#CCOC(=O)c1ccccc1C(=O)OCC#C	none (no result: VACV mCherry inh)
CS(=O)(=O)c1nc(-c2ccccc2)cc(-c2ccccc2)c1C#N	MARV entry inh 13µM, FMDV antiviral inconclusive, Lassa entry inh 15µM
Cc1ccc(NC(=S)NCc2ccc3c(c2)cc(C)n3C)c(C)c1	none (no result: VACV Venus inh, VACV mCherry inh)
COC(=O)C1=CN(c2ccc(OC)cc2OC)C(N)=C(C#N)C1c1cccc([N+](=O)[O-])c1 (configuration not stated)	VACV Venus inh inconclusive, VACV mCherry inh inconclusive (no result: MARV entry inh, Lassa entry inh)
CCOC(=O)C1CCN(C(=O)COC(=O)/C=C/c2cccc(OC)c2OC)CC1	none (no result: MARV entry inh, Lassa entry inh, VACV Venus inh, VACV mCherry inh)
Cc1nc(SCC(=O)Nc2nccs2)c(C#N)c(C)c1C	none (no result: MARV entry inh, Lassa entry inh, VACV Venus inh, VACV mCherry inh)
Cc1cccc(C)c1Nc1nnc(SCc2cc([N+](=O)[O-])cc3c2OCOC3)s1	MARV entry inh inconclusive, FMDV antiviral inconclusive (no result: VACV Venus inh, VACV mCherry inh)
CCc1ccc(CCC(=O)Nc2sc3c(c2C#N)CCCC3)o1	MARV entry inh 2.3µM, Lassa entry inh inconclusive (no result: VACV Venus inh, VACV mCherry inh)
COc1cc(/C=C2/C(=O)ON=C2c2ccccc2)ccc1O	FMDV antiviral inconclusive
O=C(CSCC(=O)NN=Cc1ccccc1O)NN=Cc1ccccc1O	MARV entry inh inconclusive, Lassa entry inh inconclusive, VACV Venus inh inconclusive, VACV mCherry inh inconclusive
Cc1ccc2nc(-c3cccc(SC4CCCCC4)c3)c(NCc3ccccc3)n2c1	FMDV antiviral 25µM, VACV Venus inh inconclusive (no result: MARV entry inh, Lassa entry inh)
CCCN(CCC)CCCNC(=S)Nc1ccc2nc(N3CCCC3)cc(C)c2c1	none (no result: MARV entry inh, Lassa entry inh, VACV Venus inh, VACV mCherry inh)
COc1cccc(CNc2nc3cc(-c4ccc(OC)c(OC)c4)sc3c(=O)n2C)c1	FMDV antiviral inconclusive (no result: MARV entry inh, Lassa entry inh)
CCC(CC)C(=O)c1c[nH]c(C(=O)NCc2cccs2)c1	Lassa entry inh 2.51µM
N#Cc1c([N+](=O)[O-])cc([N+](=O)[O-])cc1S(=O)(=O)Cc1ccccc1	MARV entry inh inconclusive, FMDV antiviral 28µM, Lassa entry inh 11µM, VACV Venus inh inconclusive, VACV mCherry inh inconclusive
CCCC=CC1C(=O)[C@@H]2O[C@H]2C2(OCC(CC)(CC)CO2)C1CO (some centres not stated)	none (no result: FMDV antiviral, Lassa entry inh, VACV Venus inh, VACV mCherry inh)
OCCN1CCN(C2CCC(c3ccc(F)cc3)c3ccc(F)cc32)CC1 (configuration not stated)	MARV entry inh 4µM, FMDV antiviral inconclusive, Lassa entry inh inconclusive, VACV Venus inh inconclusive, VACV mCherry inh inconclusive
CCC(C)c1ccccc1OCCOCCN1CCCC1 (configuration not stated)	MARV entry inh inconclusive, Lassa entry inh 18µM
CCC(C)(C)NC(=O)C1CCN(c2nc(OC)nc(OC)n2)CC1	none (no result: MARV entry inh, Lassa entry inh, VACV Venus inh, VACV mCherry inh)

Compound activity from PubChem.
